# The full list was thinned out, with hits kept by preference.
# Pf Dd2 inh: inhibitors of Plasmodium falciparum Dd2 growth; P. falciparum Dd2 growth, SYBR Green, 72 h; 4.3% of 120,000 active; Potency, µM (top dose mostly 28.9 µM), actives largely listed as inhibitors; AID 1347417; active means well fitted inhibition curve with a large enough effect; further: nearly all actives have a fitted effect of over 65% in size
#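 Infected erythrocytes (Dd2, 0.3% parasitemia, 2.5% hematocrit final) are added to compound in RPMI-1640/Albumax II medium, grown 72 h at 37C in low oxygen, then lysed with saponin/Triton-X containing SYBR Green and read by fluorescence.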
# Numbers stand for hits; . = inactive; [ ] = remark or other dose.
SMILES,Pf Dd2 inh
O=C(c1ccc(Cl)cc1)N1CCC2(COc3ccncc3[S+](=O)([O-])N2)C1 (configuration not stated),.
CC(C)C[C@@H](NC(=O)[C@@]1(O)C[C@@H](O)[C@H](O)[C@@H](NS(=O)(=O)c2cccc(C(F)(F)F)c2)C1)C(N)=O,.
C#CCNC(=O)C1=NOC2CN(S(C)(=O)=O)CC12 (configuration not stated),.
COc1ccccc1-c1ccc2ncc(Nc3ccc4c(c3)OCO4)n2n1,.
Cc1ccccc1C(=O)N1CCC2(CC1)CCN(CCc1ccccc1)c1ccccc1O2,.
CCOc1ccc(Nc2sc(C(=O)c3cccc(OC)c3)c(N)c2S(=O)(=O)c2ccccc2)cc1,.
O=C(Nc1ccccc1)c1nc2c(o1)CCN(Cc1cccs1)CC2,.
Cc1cc(C)n(CCC(=O)NCCc2noc(-c3ccncc3)n2)n1,.
CS(=O)(=O)c1ccc(-c2cnc([C@@H]3COCCN3C3CCNCC3)[nH]2)cc1,.
CC1Oc2ccc(NC(=O)C3CCCC3)cc2CN(Cc2ccc(F)cc2)C1=O (configuration not stated),.
CNC(=O)c1ccc(CNc2nc(CCN)nc3sc(C)c(C)c23)o1,10µM
CCN(CC)Cc1ccc2c(c1)CN(C(=O)N(CC)CC)CCO2,.
Cc1ccc(C2NC(=O)c3n[nH]c(-c4cccs4)c32)cc1 (configuration not stated),.
COCCNc1nc2c(S(=O)(=O)c3ccc(C)c(C)c3)nnn2c2ccc(Cl)cc12,.
CC1(C)[C@H](Cc2cc(CN3CCN(c4ccccc4)CC3)on2)C[C@@H]1NC(=O)NCc1ccccc1,.
Cc1cccc(C(=O)N2CC(=O)N(c3cccc(Cl)c3)CC2C)n1 (configuration not stated),.
CCn1cc2nc(SCc3cccc(C(F)(F)F)c3)n(Cc3ccc(C)cc3)c(=O)c2n1,10µM
CS(=O)(=O)N1CCCCCNC(=O)[C@@H]2CCCC[C@@H]21,.
CNC(=O)[C@@H]1C[C@H](Oc2cccnc2)CN1C(=O)Cn1nc(C)cc1C,.
CCCCN(Cc1ccccc1)S(=O)(=O)c1cc(Br)cc2c1N(C(C)=O)CC2,.
COc1cc2nc(Nc3ccc(F)cc3)nc(N)c2cc1OC,2.51µM
Cc1cc(C)cc(-c2ccc(C=O)cc2)c1,.
O=C1CC2(CCN(CC3CCCCC3)CC2)Oc2cc(Cl)ccc21,1.41µM
O=C(O)c1ccc(CN2CC[C@@H](c3ccc4ccccc4c3)[C@H](O)C2)cc1,.
CCN(C(=O)Cn1c(SCC(=O)Nc2ccc(OC)cc2)nc2ccccc21)c1cccc(C)c1,10µM
SMILES,Pf Dd2 inh
Cc1cccc(OCC(=O)N(Cc2ccc(C(C)(C)C)cc2)Cc2ccco2)c1,11.2µM
C=CCN1CC(C(=O)NCc2cccnc2Oc2ccc(C)nc2)CC1=O (configuration not stated),.
COc1cccc(Nc2ccc3c(n2)C(C)(C(=O)NCCc2cnc[nH]2)CN(C)C3)c1 (configuration not stated),.
COc1ccc(-n2c(SCC(=O)NC3CCCCC3)nc3c([nH]c4ccccc43)c2=O)cc1,10µM
CCc1noc([C@@H]2CC(F)(F)CN2C(=O)c2cc(C)no2)n1,.
Cc1ccc(F)cc1S(=O)(=O)N1CCC(n2cnnc2C(C)C)CC1,.
O=C1CC(c2ccccc2)N(Cc2ccncc2)CCCNCCN1 (configuration not stated),.
CC(C)C[C@@H]1N[C@H](C(=O)NCc2ccccc2)Cc2c[nH]c3cccc1c23,.
Cn1nc(C(=O)N2CCc3nn(CC4CC4)c(=O)n3CC2)c2ccccc21,.
CCOC(=O)C1(Cc2ccc(F)cc2F)CCCN(C(=O)c2c(C)nc3ncccn23)C1 (configuration not stated),.
CC(C)CCNC(=O)Cn1cc(S(=O)(=O)Cc2ccc(F)cc2)c2ccccc21,.
COc1ccc(CN2C[C@@H](CO)[C@H](c3ccccn3)C2)cc1C,.
COc1ccc(-c2nc3cc(C)ccc3cc2CN2CCC[C@H]2C(N)=O)cc1OC,.
c1cncc(-c2nc(-c3ccc(OC4CNC4)cc3)no2)c1,5.01µM
CC(C)c1cc(NCC2CCCCCN2)nc(N)n1 (configuration not stated),.
O=C1CC2(CCN(C(=O)c3ccc(C(F)(F)F)cc3)CC2)Oc2cc(Cl)ccc21,.
COCCN(CCOC)c1ncnc2c1c(-c1ccccc1)cn2-c1ccc(C)c(Cl)c1,11µM
O=C(O)c1ccc(CN2CC[C@H](c3nnc(-c4cccnc4)o3)C2)cc1,.
COc1ccc(F)cc1S(=O)(=O)N1CCCN(C(=O)C2CC2)c2ccccc21,.
Cc1cccc(C(=O)N2CCCCCCNC(=O)CC2c2ccccc2)c1 (configuration not stated),.
CCOC(=O)c1cc(-c2ccccc2)n(CC(=O)NCc2ccccc2)c1C,.
COc1ccc(CN2CC3(CCN(S(=O)(=O)c4c(C)noc4C)CC3)C2=O)cc1,.
CN(C)S(=O)(=O)N1CCN(C(=O)Cn2nc3c(cc2=O)CCCC3)CC1,.
COc1ccc(-c2ccnc(N[C@H]3CO[C@H]4[C@@H]3OC[C@H]4OC(=O)Nc3ccc(C(C)=O)cc3)n2)cc1,5.62µM
O[C@H]1CC[C@@H](Cc2cc(-c3ccc(F)cc3)on2)O[C@@H]1CNCc1ccncc1,10µM
SMILES,Pf Dd2 inh
CN(C)CCNC(=O)c1nc(-c2ccc(N3CCN(C)CC3)cc2)cc2c1ccn2C,11.2µM
CNCCNC(=O)C1CCN(c2nc(-c3ccccc3)nc3c2CCC3)CC1,13µM
CN(Cc1cccnc1)c1nc2c(c(=O)[nH]1)CCN(Cc1cccc(Cl)c1)CC2,.[5.79 µM]
CCCNC(=O)N(CCC)CC1CCOC1 (configuration not stated),.[5.79 µM]
COc1ccc(C(=O)N2CCn3c(nnc3[C@@H]3C[C@@H](O)CN3C(C)C)C2)c(OC)n1,.
COCCNC(=O)C[C@@H]1c2nc(NC(=O)c3ccnc(Cl)c3)sc2C[C@@H]2[C@](C)(CO)[C@H](O)CC[C@]21C,.
CCCCc1ncc(-c2nccn2C2CCNC2)[nH]1 (configuration not stated),.
COc1ccc(C(=O)N2CCCCCCNC(=O)[C@@H]3CCCC[C@@H]32)cc1F,.
Cc1ccc2c(c1)nc1n2[C@@H](CNC(=O)c2cccnc2)COC1,.
CNC(=O)N1C[C@@H](CN(C)C)[C@H](NS(=O)(=O)c2ccc(F)cc2F)C1,.
O=C(NC1CCCCC1)N1C[C@@H]2C[C@H](C1)c1c(-c3cccs3)ccc(=O)n1C2,.
CCOC(=O)c1c(NC(=O)COc2ccc(Br)cc2)sc2c1CCCC2,.
c1ccc(C(c2cccs2)c2c[nH]c3ccccc23)cc1 (configuration not stated),.
Cn1cc(CN2CCN(C(c3ccccc3)c3ccccc3)CC2)cc1C#N,3.16µM
CCn1c(CN2CCOCC2)nc2cc(NC(=O)c3ccc([N+](=O)[O-])cc3)ccc21,.
CCn1cc(S(=O)(=O)N2CCCCCCN(C)C(=O)[C@@H]3CCC[C@@H]32)cn1,.
CCCN1C(=O)Cc2ccccc2C1C(=O)O (configuration not stated),.
